Results on 41 sequences are retold here after article PMC12820563, “FoxP3 forms a head-to-head dimer in vivo and stabilizes its multimerization on adjacent microsatellites”.

In all, about 16,000 sequences were measured (“rpm ratio (pull-down/input)”: median about 0.5, highest 2% from about 5.5 on). The full list was thinned out, with the highest values kept by preference.

The assay addresses T1, MBP-FoxP3dN (Mus musculus, UniProt Q99JB6 188-423).
T1 sequence: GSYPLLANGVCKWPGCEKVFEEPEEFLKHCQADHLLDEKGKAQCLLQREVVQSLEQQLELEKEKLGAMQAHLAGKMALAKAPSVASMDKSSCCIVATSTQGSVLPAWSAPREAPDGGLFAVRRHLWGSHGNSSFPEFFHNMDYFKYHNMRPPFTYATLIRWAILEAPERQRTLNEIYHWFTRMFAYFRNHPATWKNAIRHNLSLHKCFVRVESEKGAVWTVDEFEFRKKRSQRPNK
The assay can be described thus: PD-seq (MBP pull-down with sequencing); 20 mM Tris-HCl pH 7.5, 100 mM NaCl, 1.5 mM MgCl2, 0.4 uM protein, 0.1 uM dsDNA library, 30 min, room temperature, amylose pull-down; high values mean tight binding. The conditions noted are these: protein: recombinant; tags: His6-MBP; chain copies: 2; dsDNA, one strand shown. A digest of the protocol:
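Amylose resin was used to capture complexes formed during 30 min at room temperature in Tris pH 7.5 buffer with NaCl and MgCl2 between 0.4 µM His6-MBP-tagged mouse FoxP3 or FoxP1 fragment lacking the N-terminus, expressed in E. coli, and 0.1 µM Klenow-filled double-stranded degenerate DNA library. After three washes, the DNA was released with proteinase K, barcoded by PCR and sequenced on Illumina. Binding is pooled-replicate reads-per-million enrichment, pull-down over input.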
Take “GATGATTGTTCTCCCAGCTGATGAATTTAATCAATCGAGTAAACAAATTTTCCTAATCTTTCTGTTCAAGCGCCATCTAC”: the binding signal is 0.269 RPM ratio (pull-down/input).
Regarding “GATGATTGTTCTCCCAGCTGATGAATTAGGTAGTTCGAGTAAACAAATTTTCCTAATCTTTCTGTTCAAGCGCCATCTAC”, the binding signal is 0.919 RPM ratio (pull-down/input).
In the case of “GATGATTGTTCTCCCAGCTGATGAATTACGAGGTTCGAGTAAACAAATTTTCCTAATCTTTCTGTTCAAGCGCCATCTAC”, the binding signal was 0.392 RPM ratio (pull-down/input).
“GATGATTGTTCTCCCAGCTGATGAATTATTATTATCGAGTAAACAAATTTTCCTAATCTTTCTGTTCAAGCGCCATCTAC”: the binding signal was 1.99 RPM ratio (pull-down/input).
Take “GATGATTGTTCTCCCAGCTGATGAATTGCTTTTGTCGAGTAAACAAATTTTCCTAATCTTTCTGTTCAAGCGCCATCTAC”: the binding signal is 1.51 RPM ratio (pull-down/input).
With “GATGATTGTTCTCCCAGCTGATGAATTTAGTAAATCGAGTAAACAAATTTTCCTAATCTTTCTGTTCAAGCGCCATCTAC” the figure was 0.439 RPM ratio (pull-down/input).
To “GATGATTGTTCTCCCAGCTGATGAATTTCAGGGCTCGAGTAAACAAATTTTCCTAATCTTTCTGTTCAAGCGCCATCTAC” belongs 0.225 RPM ratio (pull-down/input).
As for “GATGATTGTTCTCCCAGCTGATGAATTTAGCATCTCGAGTAAACAAATTTTCCTAATCTTTCTGTTCAAGCGCCATCTAC”, the binding signal was 6.55 RPM ratio (pull-down/input).
As to “GATGATTGTTCTCCCAGCTGATGAATTGTAATCTTCGAGTAAACAAATTTTCCTAATCTTTCTGTTCAAGCGCCATCTAC”, the binding signal was 0.84 RPM ratio (pull-down/input).
For the sequence “GATGATTGTTCTCCCAGCTGATGAATTTAGGCATTCGAGTAAACAAATTTTCCTAATCTTTCTGTTCAAGCGCCATCTAC”, the binding signal is 5.38 RPM ratio (pull-down/input).
For the sequence “GATGATTGTTCTCCCAGCTGATGAATTGAACGGGTCGAGTAAACAAATTTTCCTAATCTTTCTGTTCAAGCGCCATCTAC”, the binding signal is 0.23 RPM ratio (pull-down/input).
As for “GATGATTGTTCTCCCAGCTGATGAATTACCCATGTCGAGTAAACAAATTTTCCTAATCTTTCTGTTCAAGCGCCATCTAC”, the binding signal was 0.294 RPM ratio (pull-down/input).
As for “GATGATTGTTCTCCCAGCTGATGAATTGTAATGCTCGAGTAAACAAATTTTCCTAATCTTTCTGTTCAAGCGCCATCTAC”, the binding signal is 1.07 RPM ratio (pull-down/input).
Take “GATGATTGTTCTCCCAGCTGATGAATTGTAGACATCGAGTAAACAAATTTTCCTAATCTTTCTGTTCAAGCGCCATCTAC”: the binding signal was 0.874 RPM ratio (pull-down/input).
As to “GATGATTGTTCTCCCAGCTGATGAATTTAGCAGGTCGAGTAAACAAATTTTCCTAATCTTTCTGTTCAAGCGCCATCTAC”, the binding signal was 0.708 RPM ratio (pull-down/input).
Consider “GATGATTGTTCTCCCAGCTGATGAATTTATTCTGTCGAGTAAACAAATTTTCCTAATCTTTCTGTTCAAGCGCCATCTAC”, for which the binding signal was 0.533 RPM ratio (pull-down/input).
To “GATGATTGTTCTCCCAGCTGATGAATTTGTGTAATCGAGTAAACAAATTTTCCTAATCTTTCTGTTCAAGCGCCATCTAC” belongs 4.48 RPM ratio (pull-down/input); to “GATGATTGTTCTCCCAGCTGATGAATTTGCTTCTTCGAGTAAACAAATTTTCCTAATCTTTCTGTTCAAGCGCCATCTAC”, 2.97 RPM ratio (pull-down/input).
As to “GATGATTGTTCTCCCAGCTGATGAATTCAGCAACTCGAGTAAACAAATTTTCCTAATCTTTCTGTTCAAGCGCCATCTAC”, the binding signal was 4.78 RPM ratio (pull-down/input).
“GATGATTGTTCTCCCAGCTGATGAATTCCGCATTTCGAGTAAACAAATTTTCCTAATCTTTCTGTTCAAGCGCCATCTAC”: the binding signal is 6.33 RPM ratio (pull-down/input).
With “GATGATTGTTCTCCCAGCTGATGAATTGCTCCAATCGAGTAAACAAATTTTCCTAATCTTTCTGTTCAAGCGCCATCTAC” the figure was 0.467 RPM ratio (pull-down/input).
For “GATGATTGTTCTCCCAGCTGATGAATTGCTTATATCGAGTAAACAAATTTTCCTAATCTTTCTGTTCAAGCGCCATCTAC”, the binding signal was 1.61 RPM ratio (pull-down/input).
For “GATGATTGTTCTCCCAGCTGATGAATTTGATTGTTCGAGTAAACAAATTTTCCTAATCTTTCTGTTCAAGCGCCATCTAC”, the binding signal was 6.32 RPM ratio (pull-down/input).
Turning to “GATGATTGTTCTCCCAGCTGATGAATTTGTGTCGTCGAGTAAACAAATTTTCCTAATCTTTCTGTTCAAGCGCCATCTAC”, the binding signal was 5 RPM ratio (pull-down/input).
For the sequence “GATGATTGTTCTCCCAGCTGATGAATTCTCATGTTCGAGTAAACAAATTTTCCTAATCTTTCTGTTCAAGCGCCATCTAC”, the binding signal was 0.416 RPM ratio (pull-down/input).
In the case of “GATGATTGTTCTCCCAGCTGATGAATTTGGTGTATCGAGTAAACAAATTTTCCTAATCTTTCTGTTCAAGCGCCATCTAC”, the binding signal is 3.25 RPM ratio (pull-down/input).
For “GATGATTGTTCTCCCAGCTGATGAATTGTTCAACTCGAGTAAACAAATTTTCCTAATCTTTCTGTTCAAGCGCCATCTAC”, the binding signal was 0.485 RPM ratio (pull-down/input).
To “GATGATTGTTCTCCCAGCTGATGAATTTTATTGTTCGAGTAAACAAATTTTCCTAATCTTTCTGTTCAAGCGCCATCTAC” belongs 6.02 RPM ratio (pull-down/input); to “GATGATTGTTCTCCCAGCTGATGAATTGATGCAATCGAGTAAACAAATTTTCCTAATCTTTCTGTTCAAGCGCCATCTAC”, 5.86 RPM ratio (pull-down/input).
With “GATGATTGTTCTCCCAGCTGATGAATTTCCTGTGTCGAGTAAACAAATTTTCCTAATCTTTCTGTTCAAGCGCCATCTAC”, the binding signal was 0.352 RPM ratio (pull-down/input).
To “GATGATTGTTCTCCCAGCTGATGAATTTTGACGTTCGAGTAAACAAATTTTCCTAATCTTTCTGTTCAAGCGCCATCTAC” belongs 0.933 RPM ratio (pull-down/input); to “GATGATTGTTCTCCCAGCTGATGAATTATCCTGCTCGAGTAAACAAATTTTCCTAATCTTTCTGTTCAAGCGCCATCTAC”, 0.234 RPM ratio (pull-down/input); to “GATGATTGTTCTCCCAGCTGATGAATTATCGGTCTCGAGTAAACAAATTTTCCTAATCTTTCTGTTCAAGCGCCATCTAC”, 0.382 RPM ratio (pull-down/input).
For “GATGATTGTTCTCCCAGCTGATGAATTGTAACCATCGAGTAAACAAATTTTCCTAATCTTTCTGTTCAAGCGCCATCTAC”, the binding signal is 1.1 RPM ratio (pull-down/input).
With “GATGATTGTTCTCCCAGCTGATGAATTCATGAAATCGAGTAAACAAATTTTCCTAATCTTTCTGTTCAAGCGCCATCTAC” the figure was 0.289 RPM ratio (pull-down/input); with “GATGATTGTTCTCCCAGCTGATGAATTTGATTTCTCGAGTAAACAAATTTTCCTAATCTTTCTGTTCAAGCGCCATCTAC”, 4.02 RPM ratio (pull-down/input).
As to “GATGATTGTTCTCCCAGCTGATGAATTATACGAGTCGAGTAAACAAATTTTCCTAATCTTTCTGTTCAAGCGCCATCTAC”, the binding signal is 0.404 RPM ratio (pull-down/input).
Turning to “GATGATTGTTCTCCCAGCTGATGAATTCTGCATTTCGAGTAAACAAATTTTCCTAATCTTTCTGTTCAAGCGCCATCTAC”, the binding signal was 6.51 RPM ratio (pull-down/input).
In the case of “GATGATTGTTCTCCCAGCTGATGAATTGTCGCATTCGAGTAAACAAATTTTCCTAATCTTTCTGTTCAAGCGCCATCTAC”, the binding signal is 6.14 RPM ratio (pull-down/input).
With “GATGATTGTTCTCCCAGCTGATGAATTTTATTTCTCGAGTAAACAAATTTTCCTAATCTTTCTGTTCAAGCGCCATCTAC” the figure was 1.53 RPM ratio (pull-down/input); with “GATGATTGTTCTCCCAGCTGATGAATTGCTTTGGTCGAGTAAACAAATTTTCCTAATCTTTCTGTTCAAGCGCCATCTAC”, 1.08 RPM ratio (pull-down/input).
